Source: PubChem
NPSR antag – blocks cAMP signaling of the human neuropeptide S receptor | Potency, µM (highest dose often 38.3 µM), without a hit: at the top dose activity change, negative = inhibition, usual class: inhibitors | CHO-NPSR cells, cAMP TR-FRET, antagonist mode | 220,000 tested, 1% active | Q6W5P4; note: nearly all actives have a fitted effect of over 50% in size
Tau fibril ThT – inhibitors of human tau fibril formation, thioflavin T binding. Potency, µM (titrated, usually from 57.4 µM), for inactives: at the top dose activity, negative = inhibition, actives largely listed as inhibitors. 270,000 tested, 2.1% active. P10636. AID 1460. recombinant tau K18 P301L, heparin-induced fibrillization, ThT fluorescence; note: nearly all actives have a fitted effect of over 55% in size
Target sequence (P10636 561-689 P618L limits assumed): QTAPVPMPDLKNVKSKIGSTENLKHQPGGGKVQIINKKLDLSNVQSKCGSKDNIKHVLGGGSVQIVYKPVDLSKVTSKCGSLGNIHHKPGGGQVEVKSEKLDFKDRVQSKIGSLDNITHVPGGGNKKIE
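Tau K18 P301L fragment (15 uM unlabeled plus 0.24 uM Alexa 594-labeled) in 100 mM sodium acetate pH 7 with compound, fibrillization induced by 20 uM heparin for 6 hr at 37 C. Thioflavin T (30 uM) added, fluorescence read after 1 hr (ex 450, em 510 nm).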
HPGD block – inhibitors of human 15-hydroxyprostaglandin dehydrogenase (HPGD) | purified HPGD, NADH fluorescence kinetic, PGE2 substrate | Potency, µM, for inactives: at the highest dose activity change, negative = inhibition, usual class: inhibitors | 150,000 tested, 4.3% active; active = well fitted inhibition curve with a large enough effect, not every such curve was filed as active; inconclusive = small, poorly fitted or top-dose-only effect, or another doubt; inactive = no such curve, though single readings can be large or run the other way
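20 nM HPGD preincubated 15 min at room temperature with compound in 50 mM Tris-HCl pH 8, 0.01% Tween 20. Started with 1 mM NAD+ and 30 uM prostaglandin E2; NADH fluorescence (360/450 nm) read 5 times over 30-s intervals, last minus first.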
Tau fluor counter – counter-screen for tau fibril formation inhibitors; tau K18 P301L (four-repeat tau fragment) Alexa594 fluorescence, heparin fibrillization; Potency, µM (series often up to 57.7 µM), for inactives: at the highest dose activity change, negative = decrease; 280,000 tested, 0.93% active; AID 1463; note: nearly all actives have a fitted effect of over 55% in size
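Human K18 P301L tau (15 uM unlabeled plus 0.24 uM Alexa 594-labeled, final) in 100 mM sodium acetate pH 7 was mixed with compound and 20 uM heparin and incubated 6 hr at 37 C.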
ALDH1A1 inh – blocks purified human ALDH1A1 activity; Purified ALDH1A1, NADH fluorescence, propionaldehyde substrate; Potency, µM (top dose mostly 75.3 µM), inactives show top-dose activity, negative = inhibition, usual class: inhibitors; AID 1030; 220,000 tested, 7.3% active; P00352; active = well fitted inhibition curve with a large enough effect, not every such curve was filed as active; inconclusive = small, poorly fitted or top-dose-only effect, or another doubt; inactive = no such curve, though single readings can be large or run the other way;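 note: plate controls were no enzyme wells and a reference inhibitor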
Target sequence (P00352 whole entry, looked up): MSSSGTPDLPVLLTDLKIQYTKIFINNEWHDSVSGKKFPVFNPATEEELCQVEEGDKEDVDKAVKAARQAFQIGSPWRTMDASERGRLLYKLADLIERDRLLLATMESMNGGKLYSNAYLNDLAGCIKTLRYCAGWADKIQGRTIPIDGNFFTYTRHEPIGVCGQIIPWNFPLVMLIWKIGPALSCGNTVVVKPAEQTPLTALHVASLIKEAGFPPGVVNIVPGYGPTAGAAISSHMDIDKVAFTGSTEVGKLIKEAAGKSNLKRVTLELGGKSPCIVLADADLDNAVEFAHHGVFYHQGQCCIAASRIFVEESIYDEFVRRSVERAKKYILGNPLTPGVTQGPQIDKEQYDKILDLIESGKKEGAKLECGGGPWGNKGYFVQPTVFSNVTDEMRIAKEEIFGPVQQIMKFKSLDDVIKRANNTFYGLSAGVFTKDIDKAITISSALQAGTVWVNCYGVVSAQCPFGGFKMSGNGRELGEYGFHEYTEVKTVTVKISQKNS
Tau FP inhib – tau fibrillization inhibition (FP); P10636; K18 P301L tau heparin fibrillization, Alexa594 FP, 6 h; Potency, µM (doses to about 57.7 µM), inactives show at the highest dose activity, negative = inhibition, most hits filed as inhibitors; 280,000 tested, 0.39% active; note: nearly all actives have a fitted effect of over 55% in size
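Human K18 P301L fragment (15 uM unlabeled plus 0.24 uM Alexa 594-labeled) in 100 mM sodium acetate pH 7 with compound, aggregation induced by 20 uM heparin for 6 hr at 37 C. ThT (30 uM) added for 1 hr, then Alexa 594 FP read.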
* hit, by the source's call; ? = inconclusive; / = not tested or not shown; ! = not active in a repeat; [ ] = remark or other dose. Most compounds without a hit are left out; they make up all but 9.5% or so of the library. Unless noted, calls come from the whole dose curve; as a rule, active = well fitted curve in the direction sought with a large enough effect; inconclusive = small, poorly fitted or top-dose-only effect, or another doubt; inactive = no such curve, though single readings can be large; an effect the other way counts as inactive or inconclusive. Unless noted, % is set by controls: 0 for no effect and ±100 for the full control effect; potency is the fitted concentration of half-maximal effect.

SMILES	NPSR antag	Tau fibril ThT	HPGD block	Tau fluor counter	ALDH1A1 inh	Tau FP inhib
COc1ccc(-c2cnnc(N/N=C/c3ccc(O)c(OC)c3)n2)cc1	4%	1.8µM*	-8%	?	3%	4%
O=C(C(=O)N1CCCC1CO)N1CCCC1CO (stereo unspecified)	-4%	3%	/	0%	7%	10%
CC(=O)c1cccc(NC(=O)Cc2coc3cc4c(cc23)CCC4)c1	-2%	-3%	-19%	?	-9%	-10%
CC1CCN(C(=O)CSc2nc3ccccc3s2)CC1	-6%[46.1 µM]	-24%	14µM*	-23%	?	-9%
Cc1ccc(S(=O)(=O)c2nc(-c3ccco3)oc2SC(C)c2ccccc2)cc1 (stereo unspecified)	/	-16%	/	?	/	?
CCOC(=O)C1CCN(C(=O)c2ccc(Br)o2)CC1	-4%[46.1 µM]	-4%	-13%	-2%	3.2µM*	-2%
CCOc1cc(C(=O)Nc2ccc(-c3nc4cc(Cl)ccc4o3)cc2)cc(OCC)c1OCC	/	-2%	/	-4%	/	-5%
COc1ccccc1N1C(=N)S/C(=C\c2ccc(-c3ccccc3C(=O)O)o2)C1=O	-21%	?	25µM*	-4%	?	8%
O=C(Nc1cccc(Cl)c1)N1Cc2ccccc2Oc2ncccc21	/	3%	/	-8%	/	-7%
Cn1c(Sc2ccc(-c3cccnc3)n2C)ccc1-c1cccnc1	/	/	-5%	/	-6%[13.5 µM]	/
O/N=C1\CCCC\C1=C/c1ccccc1	32%	6%	4.5µM*	5%	-2%	3%
COc1ccc(N2C(=O)NC(NS(=O)(=O)c3ccc(NC(C)=O)cc3)(C(F)(F)F)C2=O)cc1 (stereo unspecified)	/	1%	/	-5%	/	-1%
Cc1ccccc1-n1c(C)cc(/C=C(\C#N)C(=O)NCC2CCCO2)c1C (stereo unspecified)	-5%	-7%	-12%	-1%	14µM*	5%
O=c1ccc2c(o1)/C(=C/C=C(Cl)Cl)CCC2	8%[46.1 µM]	?	-22%	-15%	7.1µM*	-3%
O=C(CCc1c[nH]c2ccccc12)NC1CC1	-3%[46.1 µM]	-5%	16µM*	-9%	5%	7%
CC1CCc2sc(NC(=S)NC(=O)c3ccccc3)c(C#N)c2C1 (stereo unspecified)	-8%	?	-24%	-21%	10µM*	-12%
COc1ccc(N(CC(=O)NCCSCc2c(F)cccc2Cl)S(C)(=O)=O)cc1OC	?	-5%	-5%	-10%	-5%	2%
CCCSCCCNC(=O)C1CCN(c2nn3cc(-c4ccc(F)cc4)nc3s2)CC1	/	?	/	-9%	/	-10%
CC(=O)Nc1ccccc1-c1nc2ccccc2n(CC(=O)c2ccc(C)c(C)c2)c1=O	/	3%	/	3%	/	-3%
Cc1cccc(NC(=O)CSc2nnc(-c3cccs3)o2)c1	/	2%	/	-2%	/	-3%
CCC(=O)Nc1cccc(NC(=S)NC(=O)c2ccc(C)cc2)c1	-9%	-5%	/	-6%	13µM*	-8%
S=c1[nH]nc(CCSCc2ccccc2)n1-c1ccccc1	-14%	10%	/	7%	35µM*	3%
COc1cc(C=O)ccc1OCCCOc1ccccc1[N+](=O)[O-]	9%	?	20µM*	-12%	-15%	9%
Cc1ccc(-n2ncc(C(=O)NCCCN3CCCCC3)c2C2CCN(C(=O)OC(C)(C)C)CC2)c(C)c1	/	-11%	/	-8%	/	-2%
CN(C)CCNc1ccccn1	/	/	-9%	/	14%[13.5 µM]	/
SMILES	NPSR antag	Tau fibril ThT	HPGD block	Tau fluor counter	ALDH1A1 inh	Tau FP inhib
CSc1ccc(C2C(C#N)=C(N)Oc3c2ccc(=O)c2c(C)oc(C)c32)cc1 (stereo unspecified)	-26%[46.1 µM]	25µM*	?	?	?	?
Brc1ccc(-c2csc(-c3c[nH]c4ccccc34)n2)cc1	-12%[46.1 µM]	?	-20%	?	-6%	-6%
COc1cc(/C=N/Nc2nc(N3CCCC3)nc(N3CCCC3)n2)ccc1O	-13%[46.1 µM]	-5%	?	-18%	5%	12%
O=C(COC(=O)CCN1C(=O)/C(=C\C=C\c2ccccc2)SC1=S)Nc1cc(F)ccc1F	-48%	6.3µM*	/	?	?	1%
CCCc1cc(=O)oc2cc(C)cc(O)c12	7%[46.1 µM]	-15%	-15%	-11%	8.9µM*	-1%
CC(C)CCNC(=S)Nc1ccccn1	-16%	-7%	-7%	-9%	6.3µM*	3%
COc1ccc(C(=O)N2CCC[C@@]3(CCN(Cc4cc(C(F)(F)F)cc(C(F)(F)F)c4)C3)C2)cc1	/	/	-4%	/	7%	/
CC(=O)N(C)C1=C(O)c2ccccc2C(=O)C1=O	-1%[46.1 µM]	28µM*	-16%	-21%	?	?
COc1ccc(NC(=O)CCCn2c(=O)c3sccc3n(Cc3cccc(C)c3)c2=O)cc1	-17%	-2%	-4%	-10%	2µM*	-2%
Cc1nn(-c2cccc(Cl)c2)c2c1C(c1cccnc1)C(C#N)=C(N)O2 (stereo unspecified)	-14%[46.1 µM]	?	-20%	?	7.9µM*	3%
Cc1cccc(NC(=O)c2ccc(COc3ccc4ccccc4c3)o2)n1	11%	?	/	-16%	-8%	2%
COc1cc2c(C#N)c(N3CCCC3)nc(N)c2c(N)n1	-18%	?	/	?	/	11%
Cc1cn2c(nc1=O)OC1C(O)C(COC(=O)c3ccccc3)OC12 (stereo unspecified)	5%[46.1 µM]	6%	-1%	3%	3.2µM*	-1%
O=C(NCc1ccncc1)c1nc(-c2ccc(C(F)(F)F)cc2)no1	17%	7%	/	4%	11%	-5%
CCc1cccc(C)c1NC(=O)CCS(=O)(=O)c1ccc2c(c1)oc(=O)n2C	/	-14%	/	-12%	/	?
O=C(Nc1ccccc1C(F)(F)F)N1CC=C(c2c[nH]c3ccccc23)CC1	/	?	/	18µM*[quencher]	/	14%
CCn1c(SCC(N)=O)nnc1-c1ccc2c(c1)OCO2	14%	-15%	/	-9%	-10%	-12%
Cn1cccc1/C=C1\CC(C(C)(C)C)C/C(=C\c2cccn2C)C1=O (stereo unspecified)	10µM*	?	-15%	-15%	?	9%
O=C1C2=C(NC(=S)NC2c2ccc(Cl)cc2)NC(c2ccc(Cl)cc2)N1c1ccc(Cl)cc1 (stereo unspecified)	?	32µM*	-7%	?	11%	?
O=C1CC(N2CCC(c3nc4ccccc4o3)CC2)C(=O)N1c1cc(Cl)cc(Cl)c1 (stereo unspecified)	-20%[46.1 µM]	-17%	-17%	-18%	4µM*	-4%
